The results in this text go back to ChEMBL document CHEMBL2218924, “A broad activity screen in support of a chemogenomic map for kinase signalling research and drug discovery” (Biochem J, 2013).

Test [1] deals with T1, Protein kinase C zeta type (Homo sapiens) (UniProt Q05513).
T1 sequence (whole entry): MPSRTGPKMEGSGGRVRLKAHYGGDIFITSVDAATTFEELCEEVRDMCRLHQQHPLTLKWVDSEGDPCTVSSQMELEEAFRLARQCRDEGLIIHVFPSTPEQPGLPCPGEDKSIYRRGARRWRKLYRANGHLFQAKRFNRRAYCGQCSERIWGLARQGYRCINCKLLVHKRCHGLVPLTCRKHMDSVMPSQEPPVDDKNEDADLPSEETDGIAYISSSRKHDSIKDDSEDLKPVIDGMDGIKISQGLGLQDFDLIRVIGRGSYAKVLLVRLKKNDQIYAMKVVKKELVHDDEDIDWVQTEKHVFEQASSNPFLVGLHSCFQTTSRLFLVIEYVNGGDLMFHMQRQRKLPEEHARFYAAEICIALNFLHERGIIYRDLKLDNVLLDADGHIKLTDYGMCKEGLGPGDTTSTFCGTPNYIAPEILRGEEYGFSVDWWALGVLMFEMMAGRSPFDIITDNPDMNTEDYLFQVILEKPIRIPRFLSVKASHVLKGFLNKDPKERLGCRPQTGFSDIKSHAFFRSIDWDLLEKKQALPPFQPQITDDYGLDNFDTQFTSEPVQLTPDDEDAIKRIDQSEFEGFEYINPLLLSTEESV
The note with it: at 1 µM.

Test [2] deals with T2, Mitogen-activated protein kinase kinase kinase 5 (Homo sapiens) (UniProt Q99683).
T2 sequence (whole entry): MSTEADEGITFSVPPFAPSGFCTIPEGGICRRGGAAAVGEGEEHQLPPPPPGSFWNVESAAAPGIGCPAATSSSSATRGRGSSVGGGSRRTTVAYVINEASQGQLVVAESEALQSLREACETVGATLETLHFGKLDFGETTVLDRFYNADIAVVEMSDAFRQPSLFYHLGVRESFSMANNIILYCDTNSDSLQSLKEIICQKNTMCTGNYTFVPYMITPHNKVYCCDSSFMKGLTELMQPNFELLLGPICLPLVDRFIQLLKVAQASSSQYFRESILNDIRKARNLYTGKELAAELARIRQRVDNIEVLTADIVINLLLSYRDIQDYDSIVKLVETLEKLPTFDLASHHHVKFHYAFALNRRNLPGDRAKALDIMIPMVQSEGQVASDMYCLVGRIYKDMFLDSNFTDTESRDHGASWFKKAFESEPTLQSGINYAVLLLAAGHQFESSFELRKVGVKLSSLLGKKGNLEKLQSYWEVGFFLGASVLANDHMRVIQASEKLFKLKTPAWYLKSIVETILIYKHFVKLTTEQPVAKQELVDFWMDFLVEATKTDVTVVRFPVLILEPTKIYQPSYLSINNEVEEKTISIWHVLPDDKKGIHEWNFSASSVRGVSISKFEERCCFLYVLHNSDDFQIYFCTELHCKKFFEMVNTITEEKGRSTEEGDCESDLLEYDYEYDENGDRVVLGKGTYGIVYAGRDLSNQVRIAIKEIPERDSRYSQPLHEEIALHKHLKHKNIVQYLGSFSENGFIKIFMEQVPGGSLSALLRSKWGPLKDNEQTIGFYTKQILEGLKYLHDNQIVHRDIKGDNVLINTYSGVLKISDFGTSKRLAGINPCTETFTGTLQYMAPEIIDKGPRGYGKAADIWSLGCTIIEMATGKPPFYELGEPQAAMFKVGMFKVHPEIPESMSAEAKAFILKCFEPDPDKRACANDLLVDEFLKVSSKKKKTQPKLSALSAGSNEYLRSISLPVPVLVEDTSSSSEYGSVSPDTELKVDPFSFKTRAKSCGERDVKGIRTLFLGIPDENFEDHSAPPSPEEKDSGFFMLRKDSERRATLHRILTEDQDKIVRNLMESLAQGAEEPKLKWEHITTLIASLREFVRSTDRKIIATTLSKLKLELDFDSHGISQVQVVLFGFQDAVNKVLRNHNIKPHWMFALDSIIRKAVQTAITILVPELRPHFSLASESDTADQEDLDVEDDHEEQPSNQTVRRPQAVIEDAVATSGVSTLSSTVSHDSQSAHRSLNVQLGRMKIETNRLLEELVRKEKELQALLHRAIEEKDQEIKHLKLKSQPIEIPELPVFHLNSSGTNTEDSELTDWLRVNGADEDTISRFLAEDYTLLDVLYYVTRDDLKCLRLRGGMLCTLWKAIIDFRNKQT
To be noted: at 10 µM.

Test [3] deals with Tyrosine-protein kinase ABL1 (Homo sapiens) (UniProt P00519). To be noted: at 1 µM.
Sequence of Tyrosine-protein kinase ABL1 (Homo sapiens) (P00519 whole entry): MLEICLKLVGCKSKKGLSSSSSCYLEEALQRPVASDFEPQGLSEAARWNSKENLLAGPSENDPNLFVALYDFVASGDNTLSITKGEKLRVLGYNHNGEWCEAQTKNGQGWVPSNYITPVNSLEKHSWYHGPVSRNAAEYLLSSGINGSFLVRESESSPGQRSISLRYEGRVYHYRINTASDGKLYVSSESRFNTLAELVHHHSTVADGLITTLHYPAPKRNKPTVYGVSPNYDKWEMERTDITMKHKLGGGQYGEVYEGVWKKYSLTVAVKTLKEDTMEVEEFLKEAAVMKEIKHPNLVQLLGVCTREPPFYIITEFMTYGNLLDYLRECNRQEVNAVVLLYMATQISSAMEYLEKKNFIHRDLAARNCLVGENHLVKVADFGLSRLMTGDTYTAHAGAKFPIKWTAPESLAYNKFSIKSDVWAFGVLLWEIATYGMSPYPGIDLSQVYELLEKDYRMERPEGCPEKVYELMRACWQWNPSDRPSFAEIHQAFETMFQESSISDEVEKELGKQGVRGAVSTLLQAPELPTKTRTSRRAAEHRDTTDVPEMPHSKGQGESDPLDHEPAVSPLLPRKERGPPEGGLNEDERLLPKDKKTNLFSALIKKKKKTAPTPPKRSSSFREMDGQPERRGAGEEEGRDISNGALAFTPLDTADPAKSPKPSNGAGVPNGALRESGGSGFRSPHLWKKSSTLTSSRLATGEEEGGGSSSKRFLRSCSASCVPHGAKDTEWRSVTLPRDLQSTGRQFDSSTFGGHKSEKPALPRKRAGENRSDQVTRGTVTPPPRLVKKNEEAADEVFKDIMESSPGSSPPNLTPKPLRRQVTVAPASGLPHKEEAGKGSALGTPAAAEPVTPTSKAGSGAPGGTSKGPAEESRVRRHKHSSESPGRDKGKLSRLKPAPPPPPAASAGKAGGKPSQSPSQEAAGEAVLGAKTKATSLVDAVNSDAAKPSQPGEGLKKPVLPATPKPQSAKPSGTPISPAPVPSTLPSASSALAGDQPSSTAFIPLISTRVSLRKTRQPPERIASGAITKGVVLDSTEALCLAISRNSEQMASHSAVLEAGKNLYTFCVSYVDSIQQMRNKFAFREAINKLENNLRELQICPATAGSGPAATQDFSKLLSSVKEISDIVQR
Test [4] shares this target. To be noted: at 10 µM.
For test [5], the target named is Tyrosine-protein kinase ABL2 (Homo sapiens) (UniProt P42684). The note with it: at 1 µM.
Sequence of Tyrosine-protein kinase ABL2 (Homo sapiens) (P42684 whole entry): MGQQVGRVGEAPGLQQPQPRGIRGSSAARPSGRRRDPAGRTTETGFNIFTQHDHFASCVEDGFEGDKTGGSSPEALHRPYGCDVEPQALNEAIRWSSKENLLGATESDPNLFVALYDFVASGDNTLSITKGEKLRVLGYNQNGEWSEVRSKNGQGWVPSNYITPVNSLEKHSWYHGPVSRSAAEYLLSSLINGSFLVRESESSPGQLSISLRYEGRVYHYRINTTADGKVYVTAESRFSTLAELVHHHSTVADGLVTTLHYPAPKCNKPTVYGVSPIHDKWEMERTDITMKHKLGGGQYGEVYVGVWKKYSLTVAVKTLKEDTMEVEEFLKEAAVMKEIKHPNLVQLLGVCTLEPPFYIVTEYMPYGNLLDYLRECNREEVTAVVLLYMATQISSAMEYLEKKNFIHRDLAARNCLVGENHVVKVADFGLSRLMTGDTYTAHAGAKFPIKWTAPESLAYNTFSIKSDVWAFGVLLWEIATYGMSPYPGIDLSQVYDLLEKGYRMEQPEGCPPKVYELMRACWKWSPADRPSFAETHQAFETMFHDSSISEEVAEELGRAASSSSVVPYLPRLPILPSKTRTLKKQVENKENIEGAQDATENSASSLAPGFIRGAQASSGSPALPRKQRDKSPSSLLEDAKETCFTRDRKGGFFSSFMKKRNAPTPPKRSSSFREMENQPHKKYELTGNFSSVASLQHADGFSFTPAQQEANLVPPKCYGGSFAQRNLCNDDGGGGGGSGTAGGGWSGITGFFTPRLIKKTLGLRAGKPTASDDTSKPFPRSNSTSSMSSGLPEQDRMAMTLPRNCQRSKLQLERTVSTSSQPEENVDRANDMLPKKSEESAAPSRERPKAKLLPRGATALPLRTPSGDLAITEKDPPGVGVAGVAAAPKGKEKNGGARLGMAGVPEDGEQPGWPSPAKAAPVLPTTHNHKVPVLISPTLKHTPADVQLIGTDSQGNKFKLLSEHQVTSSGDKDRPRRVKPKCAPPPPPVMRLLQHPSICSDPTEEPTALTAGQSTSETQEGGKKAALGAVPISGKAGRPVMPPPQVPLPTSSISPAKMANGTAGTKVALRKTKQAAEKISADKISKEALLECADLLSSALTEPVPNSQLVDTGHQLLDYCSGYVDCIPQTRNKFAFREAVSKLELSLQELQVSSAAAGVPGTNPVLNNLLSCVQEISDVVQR
Test [6] has the same target. To be noted: at 10 µM.
The target in test [7] is T3, Aurora kinase A (Homo sapiens) (UniProt O14965).
T3 sequence (whole entry): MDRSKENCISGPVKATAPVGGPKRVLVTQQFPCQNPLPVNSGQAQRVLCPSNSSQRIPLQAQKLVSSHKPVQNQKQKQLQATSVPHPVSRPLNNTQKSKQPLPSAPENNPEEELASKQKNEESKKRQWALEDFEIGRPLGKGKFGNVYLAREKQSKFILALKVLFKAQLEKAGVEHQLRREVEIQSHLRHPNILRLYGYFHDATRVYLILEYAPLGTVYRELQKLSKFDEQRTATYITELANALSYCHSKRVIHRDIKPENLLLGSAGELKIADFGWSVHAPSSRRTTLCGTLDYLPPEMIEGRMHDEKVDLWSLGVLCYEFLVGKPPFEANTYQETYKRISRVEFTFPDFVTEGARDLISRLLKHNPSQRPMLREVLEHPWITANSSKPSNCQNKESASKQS
To be noted: at 1 µM.

The target in test [8] is T3, Aurora kinase A (Homo sapiens). To be noted: at 10 µM.
For test [9], the target named is Aurora kinase B (Homo sapiens) (UniProt Q96GD4). The note with it: at 1 µM.
Sequence of Aurora kinase B (Homo sapiens) (Q96GD4 whole entry): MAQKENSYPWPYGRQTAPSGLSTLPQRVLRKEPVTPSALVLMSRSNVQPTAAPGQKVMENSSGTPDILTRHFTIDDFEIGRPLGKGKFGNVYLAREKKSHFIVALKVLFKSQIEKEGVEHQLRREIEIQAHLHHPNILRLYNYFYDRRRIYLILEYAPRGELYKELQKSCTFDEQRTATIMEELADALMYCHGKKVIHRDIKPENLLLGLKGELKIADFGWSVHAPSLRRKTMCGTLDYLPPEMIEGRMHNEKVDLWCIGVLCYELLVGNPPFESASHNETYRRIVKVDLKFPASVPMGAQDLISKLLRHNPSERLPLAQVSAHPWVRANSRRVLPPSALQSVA
The target is the same in test [10]. To be noted: at 10 µM.

`CN(C)CCCn1cc(C2=C(c3c[nH]c4ccccc34)C(=O)NC2=O)c2ccccc21`: the residual activity in [1] was 72% (inactive); in [2], 108%; in [3] it was 108%; in test [4] it was 108%; in test [5], 90%; in [6] it was 76%. Also, the residual activity turned out to be 100% in test [7], 80% in test [8], 31% in [9] and 7% in [10].
As to `Nc1ccc2ncnc(NCCc3ccc(Oc4ccccc4)cc3)c2c1`, the residual activity is 108% (inactive) in [1]; 80% in test [2]; 100% in test [3]; 101% in test [4]; 104% in test [5]; 78% in test [6]. The residual activity in [7] was found to be 102%; in test [8], 110%; in test [9], 41%; in test [10], 11%.
As to `N#Cc1cnc2cnc(NCc3cccnc3)cc2c1Nc1ccc(F)c(Cl)c1`, the residual activity in test [1] is 103% (inactive); in test [2], 65%; in [3] it was 98%; in test [4], 84%; in [5], 82%; in [6], 55%. For the same molecule, the residual activity in test [7] stood at 31%; in [8], 24%; in test [9], 3%; in test [10] it was 1%.
As for `O=C(O)c1ccc2c3c1cccc3c(=O)n1c3ccccc3nc21`, the residual activity in test [1] was 112% (inactive); in [2] it was 72%; in [3], 101%; in test [4] it was 80%; in test [5] it was 91%; in [6] it was 74%. The residual activity in test [7] was determined as 72%; in test [8] it was 16%; in test [9], 64%; in [10] it was 18%.
Regarding `C[C@@H](N)[C@H]1CC[C@H](C(=O)Nc2ccncc2)CC1`, the residual activity is 103% (inactive) in test [1]; 96% in test [2]; 113% in [3]; 101% in [4]; 107% in test [5]; 100% in test [6]. The residual activity in [7] worked out at 95%; in test [8], 89%; in test [9] it was 73%; in test [10], 82%.
For the molecule `COc1ccc(OC)c2c(=S)c3ccccc3[nH]c12`, the residual activity in test [1] was 104% (inactive); in test [2], 97%; in test [3], 97%; in test [4] it was 89%; in test [5], 116%; in test [6], 84%. In addition, the residual activity in [7] was 116%; in [8], 90%; in test [9] it was 93%; in test [10], 52%.
Take `COc1ccc(C(=O)Nc2sc3c(c2C(N)=O)CCCC3)cc1OC`: the residual activity is 96% (inactive) in test [1]; 109% in [2]; 87% in test [3]; 86% in test [4]; 126% in [5]; 101% in test [6]. The residual activity in test [7] was 93%; in test [8], 96%; in [9] it was 69%; in test [10] it was 46%.
With `COc1cc2ncnc(Nc3ccc(O)c(Br)c3)c2cc1OC`, the residual activity in test [1] was 96% (inactive); in test [2], 82%; in [3] it was 64%; in [4], 13%; in test [5] it was 76%; in test [6], 22%. Moreover, the residual activity in [7] turned out to be 49%; in test [8] it was 26%; in test [9], 43%; in [10], 2%.
Regarding `Cc1ccc(NC2=CC(=O)c3sc(C)nc3C2=O)cc1`, the residual activity in [1] was 100% (inactive); in [2], 116%; in [3], 99%; in [4], 82%; in test [5] it was 122%; in [6], 91%. For the same molecule, the residual activity in test [7] worked out at 116%; in test [8], 96%; in test [9], 104%; in test [10], 68%.
On to `Cn1nc2c3c(cccc31)C(=O)c1ccccc1-2`, for which the residual activity is 102% (inactive) in [1]; 29% in test [2]; 101% in test [3]; 70% in test [4]; 102% in test [5]; 86% in test [6]. Further, the residual activity in test [7] came to 79%; in test [8], 74%; in [9], 75%; in test [10], 6%.
`CCN(CC)CCCCN1c2ccccc2Oc2ccc(Cl)cc21`: the residual activity is 114% (inactive) in test [1]; 114% in [2]; 124% in test [3]; 102% in test [4]; 140% in [5]; 122% in test [6]. Moreover, the residual activity worked out at 97% in [7], 140% in test [8], 141% in [9] and 103% in test [10].
On to `CC(=O)O/N=C1\C(=C2\C(=O)Nc3cc(Br)ccc32)Nc2ccccc21`, for which the residual activity in test [1] is 108% (inactive); in [2] it was 94%; in test [3] it was 60%; in [4], 7%; in test [5], 31%; in test [6], 4%. In addition, the residual activity in [7] worked out at 41%; in [8], 17%; in test [9] it was 19%; in test [10] it was 6%.
For the molecule `CC(C)n1cnc2c(NCc3ccccc3)nc(NCCCO)nc21`, the residual activity in [1] is 98% (inactive); in [2], 102%; in test [3], 96%; in test [4], 81%; in test [5], 93%; in test [6], 89%. In addition, the residual activity in [7] came out at 109%; in test [8], 114%; in test [9] it was 99%; in test [10] it was 85%.
`Cc1nc2cc3nc(-c4cccs4)cnc3cc2n1C`: the residual activity is 99% (inactive) in [1]; 112% in [2]; 90% in [3]; 52% in [4]; 95% in test [5]; 83% in test [6]. Also, the residual activity in [7] is 88%; in [8], 69%; in [9] it was 80%; in test [10], 16%.
With `O=Nc1c(-c2c(O)[nH]c3ccccc23)[nH]c2ccccc12`, the residual activity in [1] is 101% (inactive); in test [2], 7%; in [3], 49%; in test [4], 16%; in [5] it was 30%; in test [6] it was 28%. Besides, the residual activity is 7% in test [7], 0% in test [8], 1% in test [9] and -2% in test [10].
As for `Oc1c2ccccc2c2c3c(cccc13)N=N2`, the residual activity is 110% (inactive) in test [1]; 5% in [2]; 83% in test [3]; 56% in [4]; 87% in test [5]; 72% in test [6]. Moreover, the residual activity came to 19% in test [7], 2% in [8], 1% in test [9] and 0% in [10].
Take `COc1cc2ncnc(Nc3ccc(Oc4ccccc4)cc3)c2cc1OC`: the residual activity in test [1] was 108% (inactive); in test [2] it was 73%; in test [3], 61%; in test [4], 75%; in [5] it was 82%; in test [6] it was 93%. The residual activity in [7] turned out to be 52%; in test [8], 30%; in test [9] it was 28%; in test [10] it was 9%.
